Measurements reported in PubChem BioAssay (EPA / NIEHS).
The source made the active and inactive calls. Rule for the calls: active = hit-call score of the fitted dose curve at least 0.9, where 1 is the maximum; inactive = score below 0.9.

Key:
[1] = target: CCAAT/enhancer-binding protein beta (Homo sapiens) (UniProt P17676); test: ATG_C_EBP_CIS: Attagene CIS-FACTORIAL HepG2 Assay for human CCAAT/Enhancer Binding Protein (C/EBP) beta (AID 2282927); conditions: HepG2 Attagene cis-factorial transcription factor reporter; actives raise or lower the signal
Procedure, shortened: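 Chemical-treated HepG2 cells (24 h) bearing cis-regulated reporter constructs were processed for total RNA, then reverse transcription, PCR amplification, fluorescent primer extension and fragment analysis; gain- and loss-of-signal were fitted against DMSO.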

[2] = ATG_CMV_CIS: Attagene CIS-FACTORIAL HepG2 Assay for human CMV (Internal Marker) (AID 2282928); conditions: HepG2 CMV promoter reporter, transcription factor profiling; actives raise or lower the signal;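 note: endpoint acts as a background internal control marker rather than a target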
Procedure, shortened: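 Cell system: HepG2, transiently transfected multiple reporter units under cis promoters. Exposure: 24 h. Detection: RT-PCR, FAM labeling, HpaI digestion, capillary electrophoresis. Analysis: bidirectional, DMSO baseline.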

[3] = ATG_DR4_LXR_CIS: Attagene CIS-FACTORIAL HepG2 Assay for human Liver X Receptor (LXR), DR4 submotif (AID 2282929); conditions: HepG2 Attagene DR4 cis-reporter, mRNA transcription; actives raise or lower the signal
Procedure, shortened: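 DR4 cis-reporter in HepG2, 24 h exposure. Detection: RT-PCR, 6-FAM labelling, CE fragment analysis. Endpoint fitted bidirectionally, DMSO = baseline.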

[4] = ATG_AP_1_CIS: Attagene CIS-FACTORIAL HepG2 Assay for human Activator Protein 1 (AP-1) (AID 2282931); conditions: HepG2 Attagene cis-factorial AP-1 reporter mRNA; actives raise or lower the signal
Procedure, shortened: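 Cis-regulated reporter units transiently expressed in HepG2 report endogenous transcription-factor activity. Signal: reporter mRNA at 24 h, via RT-PCR and fluorescent capillary electrophoresis. Endpoint derived by bidirectional fitting, DMSO as negative control.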

[5] = ATG_BRE_CIS: Attagene CIS-FACTORIAL HepG2 Assay for human Bone Morphogenetic Protein (BMP) Response Element (BRE) (AID 2282933); conditions: HepG2 BMP response element reporter, Attagene transcription factor profiling; actives raise or lower the signal
Procedure, shortened: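 Transient MRTU transfection of human HepG2 liver cells; 24 h compound treatment; total RNA isolated, reverse-transcribed, PCR-amplified, 6-FAM labelled, HpaI-cut, capillary electrophoresis. DMSO = negative control/baseline, bidirectional fit.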

[6] = target: Retinoic acid receptor alpha (Homo sapiens) (UniProt P10276); test: ATG_DR5_RAR_CIS: Attagene CIS-FACTORIAL HepG2 Assay for human Retinoic Acid Receptor Alpha (RARE), DR5 submotif (AID 2282934); conditions: HepG2 Attagene cis-factorial RARE DR5 reporter, mRNA; actives raise or lower the signal;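 for AC50: reporter responds to endogenous RAR alpha beta and gamma in HepG2 not RARA alone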
Procedure, shortened: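 Transfected HepG2 reporter cells are exposed to chemicals for 24 h. Then RNA is extracted and the DR5 element reporter transcript is measured by RT-PCR and capillary electrophoresis, with bidirectional curve fitting relative to DMSO.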

[7] = target: Transcription factor E2F1 (Homo sapiens) (UniProt Q01094); test: ATG_E2F_CIS: Attagene CIS-FACTORIAL HepG2 Assay for human E2F Transcription Factor 1 (AID 2282935); conditions: HepG2 Attagene cis-reporter, E2F reporter RNA transcripts; actives raise or lower the signal
Procedure, shortened: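 Multiplexed cis-reporter assay: HepG2, transient transfection, 24 h dosing, mRNA quantitation by labeled RT-PCR and CE.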

[8] = ATG_E_Box_CIS: Attagene CIS-FACTORIAL HepG2 Assay for human Enhancer Box (E-box) (AID 2282936); conditions: HepG2 E-box cis-reporter transcription, actives raise or lower the signal
Procedure, shortened: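 Multiplexed CIS reporter system in transiently transfected HepG2 cells measures native transcription factor activity. Reporter RNA after 24 h exposure is profiled by RT-PCR-capillary electrophoresis.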

[9] = ATG_M_61_CIS: Attagene CIS-FACTORIAL HepG2 Assay for M61 Transcription Factor (Internal Marker) (AID 2282937); conditions: HepG2 Attagene CIS-FACTORIAL M61 internal marker reporter; actives raise or lower the signal
Procedure, shortened: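 Background-control endpoint: HepG2 cells with cis-regulated reporter constructs, 24 h exposure, reporter mRNA detected via fluorescent primer extension and capillary electrophoresis; values from bidirectional fitting with DMSO baseline.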

[10] = ATG_EGR_CIS: Attagene CIS-FACTORIAL HepG2 Assay for human Early Growth Response 1 (EGR1) (AID 2282938); conditions: HepG2 Attagene CIS-FACTORIAL EGR reporter mRNA; actives raise or lower the signal
Procedure, shortened: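 Endpoint derived by bidirectional fitting versus DMSO vehicle. Method: cis-promoter reporter units transfected into HepG2, 24 h dosing, RNA isolation, RT-PCR with 6-FAM primer extension and HpaI digestion, then capillary electrophoresis fluorescence detection.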

[11] = ATG_M_19_CIS: Attagene CIS-FACTORIAL HepG2 Assay for M19 Transcription Factor (Internal Marker) (AID 2282939); conditions: HepG2 Attagene CIS-FACTORIAL M19 internal marker reporter; actives raise or lower the signal
Procedure, shortened: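 Transfect HepG2 with MRTU reporter library → dose chemical, 24 h → isolate total RNA, reverse-transcribe with oligo(dT) → PCR, 6-FAM label, HpaI cut (2 h, 37 C) → capillary electrophoresis. Bidirectional fit vs DMSO.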

[12] = ATG_Ets_CIS: Attagene CIS-FACTORIAL HepG2 Assay for human Erythroblast Transformation Specific (ETS) (AID 2282941); conditions: HepG2 ETS cis-reporter transcription, actives raise or lower the signal
Procedure, shortened: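 After transient cis-reporter transfection, HepG2 cells receive test chemical for 24 h. Reporter mRNA levels, measured by RT-PCR and capillary electrophoresis fluorescence, are analysed bidirectionally relative to the DMSO baseline.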

[13] = target: Hepatocyte nuclear factor 3-beta (Homo sapiens) (UniProt Q9Y261); test: ATG_FoxA2_CIS: Attagene CIS-FACTORIAL HepG2 Assay for human Forkhead box A2 (FOXA2) (AID 2282942); conditions: HepG2 cis-reporter transcription factor activity, 24 h; actives raise or lower the signal
Procedure, shortened: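 Measured: reporter mRNA induction or loss in HepG2 transiently carrying multiple cis-regulated reporter units, 24 h after dosing. Quantified by RT-PCR plus capillary electrophoresis, normalised to DMSO.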

[14] = ATG_FoxO_CIS: Attagene CIS-FACTORIAL HepG2 Assay for human Forkhead box O (FoxO) (AID 2282943); conditions: HepG2 Attagene cis-reporter, FoxO element, mRNA; actives raise or lower the signal
Procedure, shortened: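 24 h chemical exposure, HepG2 with transient cis-MRTU transfection. RNA extraction, oligo(dT) RT, reporter-specific PCR, primer-extension labelling, HpaI digestion, CE fragment analysis; bidirectional fit, DMSO baseline.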

[15] = ATG_GATA_CIS: Attagene CIS-FACTORIAL HepG2 Assay for human GATA Binding Protein (AID 2282944); conditions: HepG2 GATA cis-element reporter, Attagene multiplex mRNA; actives raise or lower the signal
Procedure, shortened: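 Transient MRTU transfection, HepG2, 24 h compound exposure. Total RNA → oligo(dT) RT → PCR → 6-FAM primer extension → HpaI cut → CE. Bidirectional fit vs DMSO.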

[16] = ATG_GLI_CIS: Attagene CIS-FACTORIAL HepG2 Assay for human Zinc Finger Protein GLI1 (AID 2282945); conditions: HepG2, Attagene cis-factorial reporter mRNA, GLI element; actives raise or lower the signal
Procedure, shortened: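 HepG2 cells transiently transfected with cis-promoter multiplexed reporter units report endogenous transcription factor activity. After 24 h chemical exposure, reporter mRNA was quantified by RT-PCR, 6-FAM labelling, HpaI digestion and capillary electrophoresis, with bidirectional fitting against DMSO.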

[17] = target: Aryl hydrocarbon receptor (Homo sapiens) (UniProt P35869); test: ATG_Ahr_CIS: Attagene CIS-FACTORIAL HepG2 Assay for human Aryl Hydrocarbon Receptor (Ahr) (AID 2282930); conditions: HepG2 AhR cis-factorial reporter transcription; actives raise or lower the signal
Procedure, shortened: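 Following 24 h of chemical dosing, transfected HepG2 liver cells with cis-driven reporter units were lysed for RNA; reporter mRNA was quantified via RT-PCR and capillary electrophoresis, and responses fitted bidirectionally from DMSO.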

[18] = ATG_AP_2_CIS: Attagene CIS-FACTORIAL HepG2 Assay for human Activator Protein 2 (AP-2) (AID 2282932); conditions: HepG2 AP-2 cis-reporter, Attagene transcription factor profiling; actives raise or lower the signal
Procedure, shortened: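 Bidirectional curve fitting against DMSO was applied to reporter mRNA signals from HepG2 cells 24 h after dosing. Cis-promoter reporter units, transiently transfected, were read by RT-PCR plus capillary electrophoresis.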

Measured: AC50

Sequence of Hepatocyte nuclear factor 3-beta (Homo sapiens) (Q9Y261 whole entry, looked up): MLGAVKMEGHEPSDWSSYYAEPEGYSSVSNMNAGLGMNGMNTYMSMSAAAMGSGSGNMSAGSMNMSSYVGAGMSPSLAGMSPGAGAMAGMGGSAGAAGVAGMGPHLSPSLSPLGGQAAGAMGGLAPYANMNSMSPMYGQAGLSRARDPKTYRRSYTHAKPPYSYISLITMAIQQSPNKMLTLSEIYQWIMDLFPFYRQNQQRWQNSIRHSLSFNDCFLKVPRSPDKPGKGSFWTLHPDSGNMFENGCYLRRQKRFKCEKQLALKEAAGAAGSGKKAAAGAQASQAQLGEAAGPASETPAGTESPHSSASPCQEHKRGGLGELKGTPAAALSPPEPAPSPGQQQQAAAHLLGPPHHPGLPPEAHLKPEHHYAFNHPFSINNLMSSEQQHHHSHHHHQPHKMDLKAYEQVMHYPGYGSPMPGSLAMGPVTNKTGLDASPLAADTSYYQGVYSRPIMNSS
Sequence of CCAAT/enhancer-binding protein beta (Homo sapiens) (P17676 whole entry, looked up, the tested form may be a part): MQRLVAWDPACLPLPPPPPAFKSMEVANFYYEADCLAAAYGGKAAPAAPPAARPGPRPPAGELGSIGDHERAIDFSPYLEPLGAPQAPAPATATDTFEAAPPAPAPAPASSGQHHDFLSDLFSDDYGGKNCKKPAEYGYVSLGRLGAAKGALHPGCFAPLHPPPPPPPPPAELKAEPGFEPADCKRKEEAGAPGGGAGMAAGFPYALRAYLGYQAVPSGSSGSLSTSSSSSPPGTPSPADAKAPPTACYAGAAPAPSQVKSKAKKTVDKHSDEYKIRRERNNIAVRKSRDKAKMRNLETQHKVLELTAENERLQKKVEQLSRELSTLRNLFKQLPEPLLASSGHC
Sequence of Retinoic acid receptor alpha (Homo sapiens) (P10276 whole entry, looked up): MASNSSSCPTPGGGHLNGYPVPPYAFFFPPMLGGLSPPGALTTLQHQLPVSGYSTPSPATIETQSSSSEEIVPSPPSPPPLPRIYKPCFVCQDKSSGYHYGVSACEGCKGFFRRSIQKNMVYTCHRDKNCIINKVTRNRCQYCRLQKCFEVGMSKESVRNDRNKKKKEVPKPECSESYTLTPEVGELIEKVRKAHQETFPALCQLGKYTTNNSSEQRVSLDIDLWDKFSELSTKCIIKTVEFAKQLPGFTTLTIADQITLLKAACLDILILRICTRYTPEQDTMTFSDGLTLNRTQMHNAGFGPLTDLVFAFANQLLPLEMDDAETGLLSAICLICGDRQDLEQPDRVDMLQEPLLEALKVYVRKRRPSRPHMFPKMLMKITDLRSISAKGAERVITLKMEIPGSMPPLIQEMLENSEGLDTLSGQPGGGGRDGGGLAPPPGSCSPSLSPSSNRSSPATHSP
Sequence of Transcription factor E2F1 (Homo sapiens) (Q01094 whole entry, looked up): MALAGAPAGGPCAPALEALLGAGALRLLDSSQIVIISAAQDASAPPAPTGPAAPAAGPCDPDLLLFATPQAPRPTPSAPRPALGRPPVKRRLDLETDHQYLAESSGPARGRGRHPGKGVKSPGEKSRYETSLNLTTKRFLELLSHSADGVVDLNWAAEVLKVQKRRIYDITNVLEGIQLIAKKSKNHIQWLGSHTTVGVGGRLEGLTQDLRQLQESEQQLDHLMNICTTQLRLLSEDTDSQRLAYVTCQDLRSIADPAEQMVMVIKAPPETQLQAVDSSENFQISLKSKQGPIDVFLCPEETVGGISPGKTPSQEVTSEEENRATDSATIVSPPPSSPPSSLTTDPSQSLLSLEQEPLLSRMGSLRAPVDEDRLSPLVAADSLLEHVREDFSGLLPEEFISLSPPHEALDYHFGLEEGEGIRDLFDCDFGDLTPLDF
Sequence of Aryl hydrocarbon receptor (Homo sapiens) (P35869 whole entry, looked up): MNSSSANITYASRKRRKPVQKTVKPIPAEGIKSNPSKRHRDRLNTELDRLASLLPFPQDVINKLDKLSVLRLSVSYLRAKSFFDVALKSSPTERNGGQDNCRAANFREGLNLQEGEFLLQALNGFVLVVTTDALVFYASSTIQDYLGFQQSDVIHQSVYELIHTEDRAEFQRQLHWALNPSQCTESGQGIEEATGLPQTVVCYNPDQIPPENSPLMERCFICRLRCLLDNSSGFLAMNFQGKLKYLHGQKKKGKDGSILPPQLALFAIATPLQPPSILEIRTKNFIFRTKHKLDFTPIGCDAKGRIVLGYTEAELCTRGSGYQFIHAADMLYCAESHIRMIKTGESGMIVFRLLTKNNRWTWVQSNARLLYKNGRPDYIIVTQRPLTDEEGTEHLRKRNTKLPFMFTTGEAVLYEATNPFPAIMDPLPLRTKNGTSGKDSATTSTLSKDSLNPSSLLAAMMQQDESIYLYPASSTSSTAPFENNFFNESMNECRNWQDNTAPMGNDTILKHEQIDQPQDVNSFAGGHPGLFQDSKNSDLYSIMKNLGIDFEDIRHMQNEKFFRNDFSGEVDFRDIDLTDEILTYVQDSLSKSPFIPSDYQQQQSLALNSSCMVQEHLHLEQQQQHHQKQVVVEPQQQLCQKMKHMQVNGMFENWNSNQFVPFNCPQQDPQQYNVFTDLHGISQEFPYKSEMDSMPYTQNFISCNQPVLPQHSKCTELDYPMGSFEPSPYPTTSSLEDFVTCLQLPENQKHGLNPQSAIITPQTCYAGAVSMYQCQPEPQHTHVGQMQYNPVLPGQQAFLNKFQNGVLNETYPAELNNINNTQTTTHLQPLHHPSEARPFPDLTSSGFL

N#Cc1ccc(CC(=O)c2cccc(C(F)(F)F)c2)cc1
active: [5] 128 µM | [8] 170 µM
inactive: [1] | [2] | [3] | [4] | [6] | [7] | [9] | [10] | [11] | [12] | [13] | [14] | [15] | [16]

CCCCC(CC)COC(C)=O (configuration not stated)
inactive: [1] | [2] | [3] | [17] | [4] | [18] | [5] | [6] | [8] | [9] | [10] | [11] | [12] | [13] | [14] | [15] | [16]

CC/C=C\CCOC(=O)CC
inactive: [1] | [2] | [3] | [17] | [4] | [18] | [5] | [7] | [8] | [9] | [10] | [11] | [12] | [13] | [14] | [15] | [16]

Cc1ccc2c(c1)C(=O)OC2=O
inactive: [1] | [2] | [3] | [17] | [4] | [18] | [5] | [6] | [7] | [8] | [9] | [10] | [11] | [12] | [13] | [14] | [15] | [16]

O=c1[nH]c(=O)c2cn[nH]c2[nH]1
inactive: [1] | [2] | [3] | [17] | [4] | [18] | [5] | [6] | [7] | [8] | [9] | [10] | [11] | [12] | [13] | [14] | [15] | [16]

O=C(CC(=O)c1ccccc1)c1ccccc1
inactive: [3] | [18] | [5] | [7] | [9] | [11] | [12] | [13] | [14]
active: [1] 70.4 µM | [2] 47.2 µM | [17] 25.9 µM | [4] 80.1 µM | [6] 62.5 µM | [8] 42.5 µM | [10] 100 µM | [16] 157 µM

CCCC(=O)c1ccccc1
inactive: [1] | [2] | [3] | [17] | [4] | [18] | [5] | [6] | [7] | [9] | [10] | [11] | [12] | [13] | [14] | [15] | [16]

Cc1cc(C)nc(NS(=O)(=O)c2ccc(N)cc2)n1
inactive: [1] | [2] | [3] | [17] | [4] | [18] | [5] | [6] | [7] | [8] | [9] | [10] | [11] | [12] | [13] | [15] | [16]

CC1=NN(c2ccc(S(=O)(=O)O)cc2)C(=O)C1
inactive: [1] | [2] | [3] | [4] | [18] | [5] | [6] | [7] | [8] | [9] | [10] | [11] | [12] | [13] | [14] | [15] | [16]

[Cl][Au]([Cl])[Cl]
active: [17] 39.8 µM
inactive: [1] | [2] | [3] | [5] | [6] | [7] | [8] | [9] | [10] | [11] | [12] | [16]
